FUS suppressor – qHTS for Suppressors of FUS Proteinopathy: Primary screen using FUS-linked yeast assay. S. cerevisiae FUS-expressing, growth rescue, OD600, 24 h. Potency, µM (top dose mostly 76.6 µM), most hits filed as activators. 390,000 tested, 0.24% active. AID 1347120, 2019;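 further: plate controls were DMSO vehicle for no effect and reference control for full effect; nearly all actives have a fitted effect of over 55% in size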
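Toxicity suppression screen in FUS-yeast. Cells induced with 2% galactose, starting OD 0.005, treated 24hr at 30C with compounds at multiple final concentrations; growth by OD600.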
Abeta rescue – qHTS for compounds that reverse cellular toxicity of Amyloid beta (A-beta) peptide in yeast: Primary Screen; yeast expressing A-beta42, growth rescue, OD600, 48 h; response scale: 0% DMSO, 100% iron-clioquinol control; AID 1347071, 2019; Potency, µM (doses to about 46.1 µM), actives largely listed as activators; 410,000 tested, 0.063% active; further: nearly all actives have a fitted effect of over 55% in size
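Yeast A-beta toxicity model in growth medium with pinned compounds, 48 h at 30 C; growth read as absorbance at 600 nm. Normalized to FeCl3/clioquinol equimolar mix (positive) and DMSO (negative).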
Mito fusion yeast – qHTS Assay for Small Molecule Inhibitors of Mitochondrial Division or Activators of Mitochondrial Fusion; S. cerevisiae fusion-defective mutant growth rescue, CellTiterGlo 48 h; Potency, µM (series often up to 46.1 µM), for inactives: at the top dose growth rescue (activation), usual class: activators; 320,000 tested, 0.23% active; AID 485298, 2010; further: % of control where 0% means no effect; nearly all actives have a fitted effect of over 45% in size
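S. cerevisiae fusion-defective temperature-sensitive mutants (e.g. fzo1-1, mgm1-5) grown 48 h at 37C in YPEG (ethanol/glycerol non-fermentable) medium with 23 nl compound per well; growth rescue read as CellTiterGlo luminescence.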
TDP43 rescue – qHTS of TDP-43 Inhibitors | TDP-43 expressing yeast growth rescue, BacTiter-Glo, 24 h | Potency, µM (highest dose often 46.1 µM), for the others: at the highest dose growth rescue (activation), hits mostly activators | 410,000 tested, 1.8% active | AID 652104, 2013; further: % of control where 0% means no effect; nearly all actives have a fitted effect of over 50% in size
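Yeast cells expressing TDP-43 under galactose induction are exposed to compounds for 24 hr at 30 deg C. BacTiter-Glo luminescence measures growth, so protective compounds score as activators.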
aSyn yeast inh – qHTS of alpha-syn Inhibitors | AID 652106, 2013 | Yeast expressing alpha-synuclein, growth rescue, BacTiter-Glo, 24 h | Potency, µM (highest dose often 46.1 µM), without a hit: at the highest dose growth rescue (activation), usual class: activators | 370,000 tested, 0.14% active; further: % of control where 0% means no effect; nearly all actives have a fitted effect of over 65% in size
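Readout is rescue of growth in alpha-synuclein-expressing yeast, so inhibitors of toxicity appear as activators. Growth after 24 hr at 30 deg C in galactose medium is quantified by luminescence.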
Active calls of the source: *; i = inactive; ? = inconclusive; · = no result shown; [ ] = remark or other dose. An excerpt weighted towards active compounds, which were near 2.2% of everything screened. The call rests on the fitted dose curve; in most records, active means well fitted curve in the direction sought with a large enough effect; inconclusive means small, poorly fitted or top-dose-only effect, or another doubt; inactive means no such curve, though single readings can be large; an effect the other way counts as inactive or inconclusive. Potency means the concentration at half of the fitted maximal effect.

SMILES | FUS suppressor | Abeta rescue | Mito fusion yeast | TDP43 rescue | aSyn yeast inh
Cc1ccc([N+](=O)[O-])cc1NC(=S)NCCc1ccccc1 | i | i | -7% | -5% | -5%
CC(C)(C)c1cc(NS(=O)(=O)c2ccc(Br)s2)no1 | i | i | 7% | 22µM* | -15%
Cc1ccc2occ(CC(=O)Nc3ccc(S(N)(=O)=O)cc3)c2c1 | i | i | · | -20% | ·
Clc1ccc(CN2CCN(N=Cc3ccncc3)CC2)cc1 | i | · | · | · | ·
CC(C)c1ccc(NC(=O)CSC2=Nc3ccccc3C3=NC(CC(=O)NC4CCCCC4)C(=O)N23)cc1 (stereo not given) | 32µM* | i | · | 20% | ·
CCCCc1nn2c(C)c(-c3ccc(OCC)cc3)nc2s1 | i | i | · | 22µM* | ·
CCc1ccc(CNCC(=O)N2CCC3(CC2)OCCO3)s1 | i | · | · | · | ·
CCOc1ccc(CCNC(=O)c2ccccn2)cc1OCC | i | · | · | · | ·
CCCc1cc(C(=O)Nc2ccc(C(=O)c3ccccc3)cc2)n(C)n1 | i | i | 9% | 25µM* | -8%
COC(=O)c1ccccc1NC(=O)CCS(=O)(=O)c1nc(-c2ccc3c(c2)OCO3)cc(C(F)(F)F)n1 | i | i | · | 0% | ·
CC(C)=CCN1CCN(Cc2nc(-c3ccc(F)cc3)cs2)CC1CCO (stereo not given) | i | i | -6% | -13% | 4%
COc1cc(OC)c(C=CC(=O)c2ccccc2O)c(OC)c1 | i | i | · | 12% | -7%
CN(c1ccccc1C(=O)Nc1cccc([N+](=O)[O-])c1)S(=O)(=O)c1ccccc1 | i | i | 12% | 22µM* | 2%
O=C(c1cc(-c2ccc(O)cc2)on1)N1CCN(c2ccc(F)cc2)CC1 | i | ? | 13% | 16µM* | 15%
S=c1[nH]cnc2scc(-c3ccc(Br)cc3)c12 | i | ? | 1% | -5%[9.22 µM] | -3%
O=C(/C=C/c1ccnc2ccccc12)c1cccs1 | i | i | -21% | 3.5µM* | 2%
CC(=O)N1CCN(C(=O)c2ccc3c(c2)OCO3)CC1 | i | i | · | -12% | -6%
CCCCc1ccc(NC(=O)C(C)CC)cc1 (stereo not given) | i | i | -10% | 11µM* | -13%
CC(C)CN(C(=O)COc1ccc(-c2nnco2)cc1)C1CCS(=O)(=O)C1 (stereo not given) | · | i | -1% | 4% | 5%
O=C(c1ccccc1Cl)n1nc(-c2ccco2)nc1NCc1cccs1 | i | i | · | 21% | ·
O=C(Nc1ccc2c(c1)OCO2)c1ccc(Cl)cc1Cl | i | i | -4% | 16% | 2%
Cc1ccc(O)c(NC(=O)C2CC(c3c(F)cccc3Cl)=NO2)c1 (stereo not given) | i | i | -31% | 3.5µM* | ·
Cc1ccc(NC(=O)c2ccc(C)c(S(=O)(=O)N3CCCCCC3)c2)cc1 | i | i | · | 18µM* | 0%
O=S(=O)(c1ccccc1)C1CC1(c1ccccc1)c1ccccc1 (stereo not given) | · | i | · | -2% | 8%
CC1Nc2ncnc(N3CCN(c4ccccc4)CC3)c2N(Cc2ccc(Cl)cc2)C1=O (stereo not given) | 20µM* | i | ? | ? | ?
SMILES | FUS suppressor | Abeta rescue | Mito fusion yeast | TDP43 rescue | aSyn yeast inh
COc1cccc(C(=O)NNC(=O)C(=O)Nc2cccc(Cl)c2C)c1 | i | i | 6% | -4% | 17%
O=[S+]([O-])([O-])c1ccc2c(c1)cc([S+](=O)([O-])[O-])c1nn(-c3ccc(/C=C/c4ccc(-n5nc6c([S+](=O)([O-])[O-])cc7cc([S+](=O)([O-])[O-])ccc7c6n5)cc4[S+](=O)([O-])[O-])c([S+](=O)([O-])[O-])c3)nc12 | · | · | · | · | 2%
CCOc1ccc(NC(=O)c2nc(S(=O)(=O)Cc3ccc(F)cc3)ncc2Cl)cc1 | · | · | · | · | 4%
Fc1ccc(-c2cc3nc4c(c(N5CCOCC5)n3n2)CCCC4)cc1 | i | i | 0% | 16µM* | -39%
COc1cc(-c2nc3cnccn3c2Nc2ccc(C(C)C)cc2)ccc1O | i | i | -4% | 0% | 1%
CCN(CC(=O)NCc1ccc(Cl)cc1)C(=O)/C=C/c1ccc(Cl)c([N+](=O)[O-])c1 | · | i | 0% | 13% | -2%
O=C(Nc1ccc2c(c1)OCCO2)c1ccccc1 | i | i | -20% | -2% | -18%
